Screens (PubChem BioAssay)
An excerpt weighted towards active compounds, which were near 4.1% of everything screened.
TROY signal inh: blocks TROY-dependent signaling in reporter cells; inhibition, % at 10 µM; 360,000 tested, 0.98% active; Q293 LMP1-TROYcd NF-kB luciferase reporter, 4 h; AID 1347056;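 active means compounds whose plate-normalised and pattern-corrected inhibition of the luciferase reporter signal at the single screening dose is 50% or more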
EBV LMP1 NFkB: reduces LMP1-driven NF-kappaB luciferase signal; LMP1-induced NF-kappaB luciferase reporter cells, luminescence; 350,000 tested, 0.69% active; inhibition, % at 12.5 µM; in the data active means inhibition above about 41%; inconclusive means no clear call, values can overlap the other calls;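 further: 0% = neutral control wells and 100% = reference inhibitor control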
TWEAK-Fn14 inh: blocks TWEAK-Fn14 interaction in a reporter cell assay; 360,000 tested, 2% active; TWEAK-stimulated Fn14 reporter cells, luciferase luminescence, 8 h; AID 1159606; inhibition, % at 10 µM; in the data active means inhibition above about 50%
MITF TRPM1 inh: reduces MITF-dependent TRPM1 promoter luciferase signal. SK-MEL-5 TRPM1 promoter luciferase, 24 h. inhibition, % at 12.5 µM. 330,000 tested, 0.83% active;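 active means mean inhibition across replicates of 60% or more, whatever share of single replicates reaches that level; inconclusive means some that reach 60%, reason not given; inactive means mean inhibition across replicates below 60%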
Shn3 inh set2: Schnurri-3 reporter inhibition in Clone20 osteoblasts | Clone20 osteoblast Shn3 3'UTR firefly luciferase, 24 h | inhibition, % at 12.5 µM | 360,000 tested, 0.52% active;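 active means mean inhibition of at least 75% with every replicate also reaching 75%; inconclusive means mean inhibition at least 75% but some replicate below; inactive means mean inhibition below 75%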;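 further: 0% = median of neutral control wells and 100% = pilot-screen positive control compound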
Peg3 promoter: reduces Peg3 promoter-driven luciferase expression in HeLa. 360,000 tested, 1.7% active. HeLa PEG-Prom luciferase reporter, luminescence, overnight. inhibition, % at 20 µM;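 active means inhibition of at least 50% at 20 µM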
* marks the source's active call; other numbers are inactive results; ? = inconclusive; . = not tested or not shown.

SMILES | TROY signal inh | EBV LMP1 NFkB | TWEAK-Fn14 inh | MITF TRPM1 inh | Shn3 inh set2 | Peg3 promoter
COCCN(C(=O)COC(=O)/C=C/c1ccc(Cl)c(Cl)c1)c1c(N)n(Cc2ccccc2)c(=O)[nH]c1=O | 3.8 | 11.0 | 6.0 | 11.8 | 12.3 | 4.7
Cc1c(C(=O)NCCCN2CCCC2=O)oc2ccc(S(=O)(=O)N3CCOCC3)cc12 | 9.4 | 2.3 | 12.2 | -6.2 | -11.8 | 8.7
O=C(/C=C/Nc1ccc(S(=O)(=O)Nc2ncccn2)cc1)c1cccs1 | 41.7 | -5.7 | 60.1* | 9.7 | 8.4 | 4.5
COc1cccc(/C(O)=C/c2nc3ccc(C(=O)NCCc4ccc(Cl)cc4)cc3[nH]c2=O)c1 | -22.6 | 4.5 | 19.3 | 44.8 | 44.8 | 55.5*
COc1ccc(CN=C(Nc2ccccc2)SC2CC(=O)NC2=O)cc1 (configuration not stated) | -3.3 | -3.5 | 6.8 | -9.5 | -3.1 | 11.1
COc1ccccc1CNc1ccc(Br)cn1 | -48.6 | -12.2 | -21.2 | -41.9 | -12.0 | -152.9
C#CCCOC(=O)N1C2=NC(C(=O)OC)=C(C(=O)OC)[C@@H]3Nc4ccccc4[C@]23C[C@H]1C(=O)OC | -19.5 | -1.2 | 7.8 | 2.4 | -0.9 | -20.6
O=C(O)c1ccc(NCc2nc3ccccc3n2Cc2ccccc2)cc1 | -1.5 | 1.6 | -8.7 | -3.6 | 16.3 | 9.8
NS(=O)(=O)c1ccc(NC(=O)CSc2nc3c(cnn3-c3ccccn3)c(=O)[nH]2)cc1 | -5.9 | 3.2 | 7.8 | -6.3 | -2.1 | -1.1
Cc1c(Cc2ccccc2)sc(/N=C/c2ccc3ccccc3c2)c1C(N)=O | -64.3 | -11.6 | 59.8* | 17.0 | -27.1 | -34.7
C[C@@H]1CN([C@H](C)CO)S(=O)(=O)c2ccc(C#CC3CCCC3)cc2O[C@H]1CN(C)C(=O)Cc1ccccc1 | 32.2 | 1.8 | 36.6 | . | 30.3 | 34.5
COc1cccc(/C=C/C(=O)Nc2ccccc2N2CCOCC2)c1 | -17.4 | 4.5 | -13.9 | -21.8 | -21.7 | -74.5
Cc1[nH]c2ccccc2c(=O)c1C(=O)/C=C/c1ccccc1 | 63.6* | 23.7 | 88.1* | 84.6* | 50.4 | 105.1*
COc1ccc(CCn2c(-c3ccco3)nc3nc4ccccc4nc32)cc1 | 31.8 | -2.4 | 57.2* | -13.7 | -31.3 | -69.4
CC1CCCC(NC(=O)COC(=O)CCC(=O)c2cccs2)C1C (configuration not stated) | -13.6 | 56.8* | -1.6 | 6.1 | -7.3 | -4.0
O=C(CCCn1c(=S)[nH]c2ccsc2c1=O)Nc1ccc2c(c1)OCCO2 | 82.1* | 25.0 | 88.7* | 24.6 | 10.6 | 40.1
Cc1ccc(CNC(=O)c2oc3ccc(S(=O)(=O)N4CCC5(CC4)OCCO5)cc3c2C)cc1 | 33.7 | 3.3 | 53.6* | 19.4 | 51.1 | 51.1*
COc1ccc(-c2csc(/C(C#N)=C\c3ccc(O)c([N+](=O)[O-])c3)n2)cc1OC | 35.7 | -1.9 | 59.8* | 3.9 | -7.9 | 49.9
O=[N+]([O-])c1ccc(S(=O)Cc2ccccc2)c([N+](=O)[O-])c1 (configuration not stated) | 74.2* | 28.6 | 42.2 | 97.0* | 95.0* | 96.1*
CCc1nnc(NC(=O)c2nc(S(=O)(=O)Cc3cccc(C)c3)ncc2Cl)s1 | 46.2 | 65.8* | 97.0* | 75.7* | 96.8* | 108.6*
CCc1ccc(S(=O)(=O)Nc2cc(SCC(=O)O)c(O)c3ccccc23)cc1 | 60.0* | 2.7 | 83.0* | 46.3 | 4.3 | -1.5
CCOC(=O)c1c(N)sc2c1CCCC2 | -4.0 | 3.6 | -11.0 | 5.8 | 22.4 | 2.2
O=C(Cc1ccccn1)Nc1ccccc1 | -17.9 | -3.6 | 109.8* | 13.9 | -30.2 | -12.3
O=C(O)c1ccc(Nc2nc(-c3ccc([N+](=O)[O-])cc3)nc3ccccc23)cc1 | -23.2 | 0.0 | 17.4 | 8.5 | 26.4 | 15.5
CSc1nc(Nc2ccc(Cl)cc2)c(C#N)c(=O)[nH]1 | 10.1 | 1.6 | -19.1 | 7.9 | 18.7 | 52.8*
SMILES | TROY signal inh | EBV LMP1 NFkB | TWEAK-Fn14 inh | MITF TRPM1 inh | Shn3 inh set2 | Peg3 promoter
CC(C)Nc1nc(Nc2ccc(F)cc2)c2sccc2n1 | 18.1 | . | 17.3 | . | 34.0 | 11.6
COC(=O)c1sccc1NC(=O)c1cc(-c2ccc(C)cc2)nc2ccccc12 | -12.8 | -1.4 | 98.3* | 5.3 | -9.2 | -13.6
O=C(Nc1cc(Cl)ccc1-n1cncn1)C1CC1 | 16.2 | -5.6 | 3.2 | 16.8 | -1.0 | 8.5
CCCCCOC(=O)c1[nH]c2c(c1C)C(=O)CC(c1ccco1)C2 (configuration not stated) | 21.1 | 6.7 | 38.6 | 47.4 | 91.6* | -20.9
N#C/C(=C(/O)COC(=O)CSc1ccc(Cl)cc1)c1nc2ccccc2[nH]1 | 6.3 | 3.4 | 2.3 | 2.4 | 4.5 | 75.2*
O=C(c1cccs1)N1CCN(C(=O)c2cccs2)C1=S | 28.7 | 1.7 | 70.3* | 23.0 | 41.8 | 99.2*
CCOc1ncccc1C(=O)Nc1ccc(C)c(S(=O)(=O)N2CCCCCC2)c1 | 27.6 | 8.6 | 62.6* | 14.0 | 1.8 | 19.7
O=c1c2c3c(sc2ncn1/N=C/c1ccc([N+](=O)[O-])o1)CCCC3 | 12.9 | -76.8 | 63.7* | 81.8* | -11.7 | 9.1
Cc1cccc(C(=O)NC(=S)Nc2cccc3nc(C)ccc23)c1 | 14.4 | 7.7 | 11.3 | 20.7 | 10.2 | 23.2
COc1ccc(OC)c(/C=C/C(=O)N2CCCc3ccccc32)c1 | -21.2 | 6.6 | -32.7 | -35.3 | 0.5 | -57.4
COc1ccc(-c2cc(C(F)(F)F)c(C#N)c(SCC(=O)Nc3nc(C)co3)n2)cc1 | 9.6 | -1.3 | -44.0 | -0.9 | 1.2 | 57.0*
O=S(=O)(NCC(c1ccccc1)N1CCC(O)CC1)c1ccc(Cl)cc1 (configuration not stated) | 6.6 | -2.0 | -0.8 | 4.7 | 10.6 | 4.3
COc1ccc(-c2cc(C(F)(F)F)n3nc(C(=O)NCc4ccco4)cc3n2)cc1OC | 9.6 | -7.4 | -12.2 | -0.7 | -1.9 | -3.3
Clc1ccc(Sc2oc(/C=N/n3cnnc3)cc2Br)cc1 | 1.4 | -11.9 | 11.5 | 2.5 | -1.9 | -7.1
COc1ccc(/C=C/C(=O)c2ccc(C(=O)/C=C/c3ccc(OC)c(OC)c3)cc2)cc1OC | -5.0 | 20.3 | 11.5 | 15.2 | 87.3* | 43.8
Cc1nn(C)cc1/C=N/NC(=O)Cn1nnc(N)n1 | 8.0 | -6.5 | -10.0 | 9.2 | -6.6 | -5.5
Brc1ccc2ncnc(NCc3ccccc3)c2c1 | 54.2* | 59.9* | 81.8* | 3.9 | 75.4 | 12.9
O=C(/C=C/Nc1ccc(S(=O)(=O)Nc2ncccn2)cc1)c1ccc(Cl)c(Cl)c1 | -10.2 | -1.5 | 3.9 | 7.8 | 20.7 | -12.0
CCOC(=O)CCCCCC(=O)Nc1ccc2c(c1)C(=O)N([C@H](C)CO)C[C@@H](C)[C@H](CN(C)S(=O)(=O)c1cn(C)cn1)O2 | -3.4 | 31.9 | -9.2 | -0.3 | 5.9 | -5.4
COc1ccc(-c2oc3ncnc(NCCN4CCOCC4)c3c2-c2ccc(OC)cc2)cc1 | 15.6 | 47.7* | 33.0 | 1.0 | 66.4 | 51.0*
